# Shown are actives, neighbours in structure and some others; about 9.4% of the full set was active somewhere.
# FLuc counter: firefly luciferase modulation, counter-screen for miR-21 project; hit rate 6.9% among 360,000; purified FLuc, Km substrates, luminescence inhibition; Potency, µM (highest dose often 57.5 µM), without a hit: at the top dose activity change, negative = inhibition, hits mostly inhibitors;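 further: plate controls were vehicle for no effect and reference inhibitor for full effect; nearly all actives have a fitted effect of over 55% in size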
# Target sequence (P08659 whole entry, looked up): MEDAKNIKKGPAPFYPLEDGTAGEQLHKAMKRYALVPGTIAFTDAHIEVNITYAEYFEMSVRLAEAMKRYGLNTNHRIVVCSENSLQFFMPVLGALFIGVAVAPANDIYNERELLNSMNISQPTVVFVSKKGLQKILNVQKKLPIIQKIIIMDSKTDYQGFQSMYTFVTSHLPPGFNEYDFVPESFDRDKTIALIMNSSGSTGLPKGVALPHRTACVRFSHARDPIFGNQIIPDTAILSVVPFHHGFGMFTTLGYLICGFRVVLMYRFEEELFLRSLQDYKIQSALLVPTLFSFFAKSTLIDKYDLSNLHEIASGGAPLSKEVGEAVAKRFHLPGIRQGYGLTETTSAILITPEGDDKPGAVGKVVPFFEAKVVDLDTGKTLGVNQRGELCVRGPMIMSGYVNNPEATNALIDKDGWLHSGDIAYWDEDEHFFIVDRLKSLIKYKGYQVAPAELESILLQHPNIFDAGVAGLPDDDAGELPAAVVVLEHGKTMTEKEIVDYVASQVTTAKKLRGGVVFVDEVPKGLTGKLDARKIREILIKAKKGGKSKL
#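 Biochemical qHTS of compounds, final roughly 60 µM downward over six points, against 10 nM purified firefly luciferase using Km concentrations of substrates (10 uM D-luciferin, 10 uM ATP) in Tris acetate pH 7.5 buffer; luminescence output.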
# ELG1 repair inh: inhibitors of ELG1-dependent DNA repair in HEK293T cells; HEK293T ELG1-luciferase reporter, luminescence, 16 h; DNA damage induced by 5-fluorouridine; Potency, µM (series often up to 46.1 µM), for inactives: at the highest dose activity change, negative = inhibition, most hits filed as inhibitors; hit rate 2.3% among 330,000; AID 504467; further: on the % scale 0 is the no-effect control and ±100 the full control effect; nearly all actives have a fitted effect of over 55% in size
#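 Quantitative HTS, concentration-response format. 2,000 cells/well co-treated with 5-fluorouridine and compound, 16 hr in 5% CO2 at 37 °C; ONE-Glo luminescence read after 30 min.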
# Rab9 promoter act: activates the Rab9 promoter. Huh7 Rab9 promoter-luciferase reporter, luminescence, 24 h. Potency, µM (highest dose often 9.22 µM), inactives show at the top dose activation, negative = inhibition, actives largely listed as activators. hit rate 2.8% among 320,000; further: % of control where 0% means no effect; nearly all actives have a fitted effect of over 60% in size
#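 Huh7 reporter line, Rab9 promoter upstream of luciferase. Compound exposure 24 h at 37 °C in reduced-serum medium with 10% FBS. Read-out: luminescence.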
# NPC1 prom act: NPC1 promoter activation; Huh7 NPC1 promoter luciferase reporter, 24 h; Potency, µM (top dose mostly 9.22 µM), inactives show at the highest dose activation, usual class: activators; hit rate 2.4% among 320,000; AID 485313; further: % of control where 0% means no effect; nearly all actives have a fitted effect of over 60% in size
#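 Cells: Huh7 expressing luciferase under the NPC1 promoter, 1500/well. Seeded 2 h, compound added, incubated 24 h at 37 °C. Luciferase reagent, 10 min ambient, then luminescence.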
# SMN2 splice up: increases expression of the SMN2 splice variant; HEK293 SMN2-luciferase splicing reporter, luminescence, 30-36 h; Potency, µM (doses to about 46.1 µM), without a hit: at the top dose activity change, positive = activation, actives largely listed as activators; hit rate 2.8% among 210,000; AID 1458; further: % of control where 0% means no effect; nearly all actives have a fitted effect of over 55% in size
#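 qHTS luciferase splicing reporter: luminescence rises when SMN2 exon 7 is included in transfected HEK293 cells. Compound exposure lasted 30-36 h at 37C, with 4.5 mM final sodium butyrate as control, followed by a ONE-Glo read.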
# ELG1 genotox: induces genotoxicity in HEK293T cells with luciferase-tagged ELG1; hit rate 1.3% among 330,000; HEK293T ELG1-luciferase reporter, luminescence, 16 h; AID 504466; Potency, µM (titrated, usually from 46 µM), inactives show at the highest dose activity change, positive = activation, most hits filed as activators; further: % of control where 0% means no effect; nearly all actives have a fitted effect of over 60% in size
#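 HEK293T cells expressing luciferase-tagged ELG1 were treated with compound or DMSO for 16 hr at 37°C. Luciferase activity was then read after 30 min with ONE-Glo at room temperature; rising signal flags genetic stress.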
# Numbers without * were called inactive; ? = inconclusive; . = no result given; [ ] = another dose, or the depositor's remark. The call rests on the fitted dose curve; in most records, active means well fitted curve in the direction sought with a large enough effect; inconclusive means small, poorly fitted or top-dose-only effect, or another doubt; inactive means no such curve, though single readings can be large; an effect the other way counts as inactive or inconclusive. Potency means the concentration at half of the fitted maximal effect.
SMILES,FLuc counter,ELG1 repair inh,Rab9 promoter act,NPC1 prom act,SMN2 splice up,ELG1 genotox
O=C(Nc1ccc(N2CCCCC2)cc1)c1ccc2ccccc2n1,4.78µM*,14.8%,2.82µM*,?,52.9%,?
Nc1ccccc1Nc1ccccc1,-6.4%,-11.0%,-0.4%[1.84 µM],-5.3%,15.6%,-9.7%
CN(Cc1ccccc1)C(=O)Nc1ccc2c(c1)N(C)C(=O)c1ccccc1S2,1.4%,.,.,.,.,.
N/C(=N\OC(=O)COc1ccccc1)c1cccnc1,-0.9%,-15.8%,1.6%,-4.9%,-10.7%,0.0%
Cc1nc(N2CCC(C)CC2)c2c(C)c(C(=O)Nc3ccc(C(F)(F)F)cc3)sc2n1,2.4%,-9.7%,-1.1%,-8.5%,-57.0%,?
C=CC1=C2C=C(C3CC3)N(Cc3ccc4c(c3)OCO4)C=C2C(=O)C(C)(OC(=O)c2ccco2)C1=O (configuration not stated),.,.,.,.,-4.6%[9.22 µM],.
COc1ccc(-c2cc(C(=O)Nc3cc(C)on3)c3ccccc3n2)c(OC)c1,-5.4%,18.3µM*,0.0%,-2.4%,.,-11.9%
Cc1ccc(-n2nnnc2-c2nc3ccccc3s2)cc1,0.5%,?,-0.2%,-5.1%,-18.7%,12.1%
COc1ccc2oc(C(=O)NCCC(C)C)c(C)c2c1,3.38µM*,?,?,3.16µM*,11.2µM*,?
COc1ccc(Cc2nnc(N/N=C/c3ccc(O)cc3)[nH]c2=O)cc1OC,-3.0%,5.8µM*,-31.6%,-34.1%,-86.3%,16.3%
COc1ccccc1N1CCN(c2nc(C)nc3c2oc2ccccc23)CC1,-13.5%,?,-17.8%,-18.3%,-22.2%,-19.3%
CCOc1ccc(Cl)cc1S(=O)(=O)n1nnc2ccccc21,-0.3%[2.3 µM],-10.1%,-5.9%,-2.4%,25.1µM*,-4.5%
CCOC(=O)c1ccc(CN(Cc2ccc(F)cc2)S(=O)(=O)c2cc(C(=O)Nc3cccc(C(F)(F)F)c3)ccc2F)cc1,-3.6%,.,.,.,.,.
CC1Sc2ccc(C(=O)OCc3ccccc3Cl)cc2NC1=O (configuration not stated),2.13µM*,?,1µM*,2.24µM*,.,?
Cc1ccc(-c2nn(-c3ccc(F)cc3F)c3c2cnc2c(F)cccc23)cc1,-8.3%,.,.,.,.,.
Nc1cc2nc[nH]c2cc1N,15.1µM*,?,11.2%,-7.0%,3.3%,18.8%
Fc1ccccc1CSc1ccc(-c2ccco2)nn1,6.01µM*,?,1.58µM*,2.24µM*,17.8µM*,?
O=c1c2sc3ccccc3c2n(Cc2cccc(C(F)(F)F)c2)c(=O)n1Cc1ccco1,0.7%,.,.,.,-9.5%,.
CC(=O)Nc1ccc(Nc2ncnc3c2cnn3-c2cccc(C)c2)cc1,-15.4%,?,3.16µM*,2.82µM*,?,10.3%
c1ccc(-c2cnc(-c3ccccc3)nc2)cc1,0.301µM*,?,0.355µM*,0.562µM*,7.08µM*,?
Cc1ccc(-c2c(CN3CCN(c4cc(Cl)ccc4C)CC3)csc2C)cc1,-3.7%,.,.,.,.,.
O=C(NC(O)C(=O)c1ccccc1)c1ccccn1 (configuration not stated),15.1µM*,5.5%,-1.8%,-2.9%,.,-0.4%
CCOc1ccc2nc(N3CCCC(C(=O)Nc4ccccc4CC)C3)sc2c1 (configuration not stated),?,.,.,.,21.0%,.
Clc1c(-c2ccccc2)nnn1-c1ccccc1,3.38µM*,?,2.24µM*,2.24µM*,10µM*,8.2µM*
O=C(CSc1nnc(NC(=O)c2ccco2)s1)Nc1ccccc1,21.3µM*,?,1.1%,13.5%,?,14.6%
SMILES,FLuc counter,ELG1 repair inh,Rab9 promoter act,NPC1 prom act,SMN2 splice up,ELG1 genotox
COc1ccc(N2C(=O)CSC23C(=O)N(CC(=O)NC2CCCCC2)c2ccccc23)cc1 (configuration not stated),-3.7%,.,.,.,.,.
COC(=O)c1cccc(NC(=S)Nc2ccc(Cl)c(Cl)c2)c1,-14.7%,-8.7%,11.4%,5.9%,.,-8.7%
O=C(CSc1nnc2n1CCCCC2)Nc1ccc(N2CCOCC2)cc1,16.9µM*,3.7%,-1.8%,0.9%,.,2.1%
Cc1ccc(C)c(Nc2nc3c(S(=O)(=O)c4ccc(Br)cc4)nnn3c3ccsc23)c1,-5.3%,.,.,.,.,.
Fc1ccc(-n2cc(-c3ccccc3)c3c(NC4CCCCC4)ncnc32)cc1,-4.6%,.,.,.,.,.
CCc1cc2c(-c3ccccc3)cc(=O)oc2cc1OC(C)C(C)=O (configuration not stated),-0.1%,?,-1.2%,-2.9%,.,3.4%
Oc1ccc(CNCc2ccccc2)c2cccnc12,.,.,.,.,-32.2%[9.22 µM],.
COc1cc(/C=C2\C(=N)N3N=C(S(C)(=O)=O)SC3=NC2=O)ccc1OC(=O)c1cccs1,21.3µM*,11.9%,5.6%,3.4%,.,0.5%
Cc1cc2ncn(CCOc3ccccc3)c2cc1C,16.9µM*,?,3.55µM*,?,-2.2%,?
CC(C)(C)c1ccc(C(=O)Nn2cnnc2)cc1,23.9µM*,24.6%,25.7%,17.9%,.,2.5%
CCc1ccc(NC(=O)c2cc3c(COC(C)=O)cnc(C)c3oc2=O)cc1,-2.1%,.,.,.,.,.
Cc1ccc(O)c(N=Nc2ccccc2)n1,.,.,20.6µM*,18.4µM*,?,.
CCc1ccc(OCC(=O)NCc2ccco2)c(Br)c1,9.53µM*,?,?,?,3.4%,?
CC1CCN(C(=O)c2cc3c(ccc4ccccc43)o2)CC1,0.757µM*,?,0.282µM*,0.447µM*,.,1.03µM*
COCCc1nn2c(=O)cc(COC(=O)C(c3ccccc3)c3ccccc3)nc2s1,3.3%,.,.,.,.,.
CCOC(=O)c1[nH]c2ccc(OC)cc2c1NC(=S)N1CCN(c2ccccc2OC)CC1,-6.6%,7.31µM*,-14.7%,-20.0%,8.8%,-10.2%
CSc1ccc(Cl)c(C(=O)N2CCOc3ccccc32)c1,5.4%,9.2µM*,1.8%,1.6%,.,-6.7%
N#Cc1ccccc1OCC(=O)NC(=O)NCc1ccco1,19µM*,?,?,?,.,?
Cc1[nH]n(C(N)=S)c(=O)c1N=Nc1ccc(Br)cc1,2.39µM*,?,2.82µM*,3.55µM*,.,?
Cc1cccc2c1ncc1c(=O)n(-c3ccccc3)[nH]c12,4.26µM*,?,2.24µM*,3.16µM*,.,?
CCC(=O)Nc1nc2ccc3nc(C)sc3c2s1,?,?,3.98µM*,?,11.2µM*,8.2µM*
CCOc1ccc2ccccc2c1/C=N/NC(=O)c1ccncc1,13.5µM*,3.1%,-0.5%,-0.4%,.,9.8%
Cc1ccc(C)c(NC(=S)c2nc3ccccc3s2)c1,?,?,?,?,?,4.2%
O=C(c1ccccc1)N1CCN(c2ncnc3c2cnn3-c2ccccc2)CC1,-20.6%,-4.5%,?,22.7%,-19.3%,-2.1%

# Screening results: PubChem, National Center for Advancing Translational Sciences (NCATS)
